Measurements: PubChem BioAssay (NCI)
The panel holds about 79,000 compounds, 15% with a hit somewhere; the sample as a whole holds those more often. A number with no mark means an inactive call. Activity calls are given as the source filed them. Cut-off read from the data, not from the text of the source: active = growth inhibition above about 70%; inactive = the rest.

Key:
[1] = NCI Yeast Anticancer Drug Screen. Data for the mec2-1 strain (AID 157); conditions: S. cerevisiae mec2-1 strain, hits give high values
How it was run: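 Mutant yeast (mec2-1) grown with compound; growth inhibition relative to vehicle control reported.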

[2] = NCI Yeast Anticancer Drug Screen. Data for the rad14 strain (AID 159);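 note: 0% = growth of vehicle-treated control cultures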; conditions: S. cerevisiae rad14 strain growth inhibition, hits give high values
How it was run: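 Compound-treated yeast with a defined DNA-repair lesion; growth inhibition normalised to vehicle-treated cultures.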

[3] = NCI Yeast Anticancer Drug Screen. Data for the sgs1 mgt1 strain (AID 161);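 note: 0% = growth of cultures given vehicle only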; conditions: S. cerevisiae sgs1 mgt1 strain, hits give high values
How it was run: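 Compounds are added to genetically altered yeast, and growth is compared with cultures given vehicle alone to give percent inhibition.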

[4] = NCI Yeast Anticancer Drug Screen. Data for the CLN2oe strain (AID 163);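 note: 0% = growth of vehicle-only control cultures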; conditions: S. cerevisiae CLN2oe strain, hits give high values
How it was run: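 Compounds are applied to yeast harbouring a defined cell-cycle control change; reduced growth compared with vehicle-treated controls gives the value.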

[5] = NCI Yeast Anticancer Drug Screen. Data for the cln2 rad14 strain (AID 165);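 note: 0% = growth equal to vehicle treated cultures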; conditions: S. cerevisiae cln2 rad14 strain, hits give high values
How it was run: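 Readout is yeast growth inhibition versus vehicle-treated controls, using a strain with cln2 and rad14 alterations exposed to compound.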

[6] = NCI Yeast Anticancer Drug Screen. Data for the bub3 strain (AID 167); conditions: S. cerevisiae bub3 mutant strain, hits give high values
How it was run: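 Growth of a checkpoint-deficient yeast mutant is measured after compound exposure. Values represent inhibition relative to vehicle.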

[7] = NCI Yeast Anticancer Drug Screen. Data for the wt2 strain (AID 169);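 note: 0% = growth of vehicle-treated yeast cultures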; conditions: S. cerevisiae wt2 strain growth inhibition, hits give high values
How it was run: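 Against vehicle-treated controls, the growth of yeast exposed to each compound was compared, and the inhibition was recorded.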

[8] = NCI Yeast Anticancer Drug Screen. Data for the mlh1 strain (AID 171);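 note: 0% = growth of vehicle-treated control cultures of the same strain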; conditions: S. cerevisiae mlh1 strain growth inhibition, hits give high values
How it was run: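 Measured: yeast growth. Reference: vehicle-treated controls. Organism: strain with a defined alteration affecting DNA damage repair or cell cycle control, treated with compound.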

[9] = NCI Yeast Anticancer Drug Screen. Data for the sgs1 strain (AID 173);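 note: 0% = growth of vehicle-only control cultures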; conditions: S. cerevisiae sgs1 mutant, hits give high values
How it was run: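 Each compound was added to cultures of the altered yeast strain. Growth was recorded, and inhibition was derived by comparison with vehicle controls.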

[10] = NCI Yeast Anticancer Drug Screen. Data for the mlh1 rad18 strain (AID 175); conditions: S. cerevisiae mlh1 rad18 strain growth inhibition, hits give high values
How it was run: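 Genetically defined yeast (DNA repair-deficient) exposed to compounds; growth inhibition determined relative to vehicle.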

[11] = NCI Yeast Anticancer Drug Screen. Data for the rad52 strain (AID 147);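 note: 0% = growth of vehicle-treated control cultures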; conditions: S. cerevisiae rad52 mutant growth inhibition, hits give high values
How it was run: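 The repair-mutant yeast strain was incubated with compounds, then growth was read and inhibition derived relative to vehicle.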

[12] = NCI Yeast Anticancer Drug Screen. Data for the wt1 strain (AID 149);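 note: 0% = growth of vehicle-treated wt1 cultures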; conditions: S. cerevisiae wt1 strain (SPY 50644) growth inhibition, hits give high values
How it was run: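 Readout: yeast growth inhibition, normalised to vehicle controls, in the wt1 strain exposed to test compounds.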

[13] = NCI Yeast Anticancer Drug Screen. Data for the rad50EPP+ strain (AID 151);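 note: 0% = growth of vehicle-treated control cultures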; conditions: S. cerevisiae rad50 mutant strain, hits give high values
How it was run: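 Vehicle-normalised growth inhibition; rad50EPP+ yeast strain, altered in DNA damage repair, compound-treated.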

[14] = NCI Yeast Anticancer Drug Screen. Data for the mgt1 strain (AID 153); conditions: S. cerevisiae mgt1 mutant growth inhibition, hits give high values
How it was run: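 Vehicle-normalized growth inhibition is determined in mgt1 yeast, a strain selected for a defined alteration in DNA repair or cell cycle control.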

[15] = NCI Yeast Anticancer Drug Screen. Data for the rad50 strain (AID 155);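 note: 0% = growth of vehicle-only cultures of the same strain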; conditions: S. cerevisiae rad50 strain growth inhibition, hits give high values
How it was run: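 Compounds were tested on a yeast strain with an engineered DNA damage repair alteration; the reported value is growth inhibition normalised to vehicle treatment.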

[16] = at 5.0 µM (retest, dose inferred, filed as 0.5)
[17] = at 50.0 µM (retest, dose inferred, filed as 5.0)

## CN(C)N=Nc1ccccc1C(=O)NC#N
[1]; [16]
  growth inhibition: 8%
[1]; at 11.0 µM
  growth inhibition: 97% (active)
[1]; at 33.0 µM
  growth inhibition: 99% (active)
[1]; [17]
  growth inhibition: 99% (active)
[1]; at 50.0 µM
  growth inhibition: 91.5% (active)
[1]; at 100.0 µM
  growth inhibition: 95% (active)
[2]; at 1.2 µM
  growth inhibition: -17%
[2]; at 3.7 µM
  growth inhibition: -14%
[2]; at 11.0 µM
  growth inhibition: 75% (active)
[2]; at 33.0 µM
  growth inhibition: 98% (active)
[2]; at 100.0 µM
  growth inhibition: 96% (active)
[3]; [16]
  growth inhibition: 36%
[3]; [17]
  growth inhibition: 53%
[3]; at 50.0 µM
  growth inhibition: 91.5% (active)
[4]; at 1.2 µM
  growth inhibition: 23%
[4]; at 3.7 µM
  growth inhibition: 22%
[4]; at 11.0 µM
  growth inhibition: 98% (active)
[4]; at 33.0 µM
  growth inhibition: 99% (active)
[4]; at 100.0 µM
  growth inhibition: 99% (active)
[5]; [16]
  growth inhibition: 35%
[5]; [17]
  growth inhibition: 67%
[5]; at 50.0 µM
  growth inhibition: 89.8% (active)
[6]; at 1.2 µM
  growth inhibition: 13%
[6]; at 3.7 µM
  growth inhibition: 10%
[6]; [16]
  growth inhibition: 39%
[6]; at 11.0 µM
  growth inhibition: 98% (active)
[6]; at 33.0 µM
  growth inhibition: 99% (active)
[6]; [17]
  growth inhibition: 77% (active)
[6]; at 50.0 µM
  growth inhibition: 90.2% (active)
[6]; at 100.0 µM
  growth inhibition: 99% (active)
[7]; at 1.2 µM
  growth inhibition: -8%
[7]; at 3.7 µM
  growth inhibition: -1%
[7]; at 11.0 µM
  growth inhibition: 98% (active)
[7]; at 33.0 µM
  growth inhibition: 99% (active)
[7]; at 100.0 µM
  growth inhibition: 99% (active)
[8]; at 1.2 µM
  growth inhibition: 1%
[8]; at 3.7 µM
  growth inhibition: 4%
[8]; at 11.0 µM
  growth inhibition: 93% (active)
[8]; at 33.0 µM
  growth inhibition: 99% (active)
[8]; at 100.0 µM
  growth inhibition: 98% (active)
[9]; at 1.2 µM
  growth inhibition: -6%
[9]; at 3.7 µM
  growth inhibition: -24%
[9]; at 11.0 µM
  growth inhibition: 98% (active)
[9]; at 33.0 µM
  growth inhibition: 98% (active)
[9]; at 100.0 µM
  growth inhibition: 99% (active)
[10]; [16]
  growth inhibition: 5%
[10]; [17]
  growth inhibition: 98% (active)
[10]; at 50.0 µM
  growth inhibition: 89.4% (active)

## CC(=O)OC1CC2C(C)(C)C(=O)C=C[C@]2(C)C2CCC3(C)C(=CCC3[C@H](CO)C[C@H](O)C(=O)C(C)(C)O)[C@]12C (stereo partly specified)
[11]; at 1.2 µM
  growth inhibition: -7%
[11]; at 3.7 µM
  growth inhibition: -4%
[11]; at 11.0 µM
  growth inhibition: -3%
[11]; at 33.0 µM
  growth inhibition: 11%
[11]; at 100.0 µM
  growth inhibition: 81% (active)
[12]; at 1.2 µM
  growth inhibition: -26%
[12]; at 3.7 µM
  growth inhibition: -17%
[12]; at 11.0 µM
  growth inhibition: -31%
[12]; at 33.0 µM
  growth inhibition: -21%
[12]; at 100.0 µM
  growth inhibition: 75% (active)
[13]; at 1.2 µM
  growth inhibition: -34%
[13]; at 3.7 µM
  growth inhibition: -35%
[13]; at 11.0 µM
  growth inhibition: -39%
[13]; at 33.0 µM
  growth inhibition: -39%
[13]; at 100.0 µM
  growth inhibition: -31%
[14]; at 1.2 µM
  growth inhibition: -26%
[14]; at 3.7 µM
  growth inhibition: -34%
[14]; at 11.0 µM
  growth inhibition: 53%
[14]; at 33.0 µM
  growth inhibition: 90% (active)
[14]; at 100.0 µM
  growth inhibition: 94% (active)
[15]; at 1.2 µM
  growth inhibition: -5%
[15]; at 3.7 µM
  growth inhibition: -18%
[15]; [16]
  growth inhibition: -14%
[15]; at 11.0 µM
  growth inhibition: -16%
[15]; at 33.0 µM
  growth inhibition: 6%
[15]; [17]
  growth inhibition: 23%
[15]; at 50.0 µM
  growth inhibition: 44.9%
[15]; at 100.0 µM
  growth inhibition: 62%
[1]; at 1.2 µM
  growth inhibition: -56%
[1]; at 3.7 µM
  growth inhibition: -56%
[1]; [16]
  growth inhibition: -10%
[1]; at 11.0 µM
  growth inhibition: -77%
[1]; at 33.0 µM
  growth inhibition: -40%
[1]; [17]
  growth inhibition: 12%
[1]; at 50.0 µM
  growth inhibition: 42.8%
[1]; at 100.0 µM
  growth inhibition: 53%
[2]; at 1.2 µM
  growth inhibition: -42%
[2]; at 3.7 µM
  growth inhibition: -46%
[2]; at 11.0 µM
  growth inhibition: -29%
[2]; at 33.0 µM
  growth inhibition: -5%
[2]; at 100.0 µM
  growth inhibition: 77% (active)
[3]; [16]
  growth inhibition: 35%
[3]; [17]
  growth inhibition: 93% (active)
[3]; at 50.0 µM
  growth inhibition: 88.8% (active)
[4]; at 1.2 µM
  growth inhibition: -41%
[4]; at 3.7 µM
  growth inhibition: -14%
[4]; at 11.0 µM
  growth inhibition: -7%
[4]; at 33.0 µM
  growth inhibition: 0%
[4]; at 100.0 µM
  growth inhibition: 82% (active)
[5]; [16]
  growth inhibition: 32%
[5]; [17]
  growth inhibition: 43%
[5]; at 50.0 µM
  growth inhibition: 26.6%
[6]; at 1.2 µM
  growth inhibition: -24%
[6]; at 3.7 µM
  growth inhibition: -35%
[6]; [16]
  growth inhibition: 13%
[6]; at 11.0 µM
  growth inhibition: -41%
[6]; at 33.0 µM
  growth inhibition: -29%
[6]; [17]
  growth inhibition: 50%
[6]; at 50.0 µM
  growth inhibition: 38.1%
[6]; at 100.0 µM
  growth inhibition: 78% (active)
[7]; at 1.2 µM
  growth inhibition: -32%
[7]; at 3.7 µM
  growth inhibition: -18%
[7]; at 11.0 µM
  growth inhibition: 50%
[7]; at 33.0 µM
  growth inhibition: 86% (active)
[7]; at 100.0 µM
  growth inhibition: 95% (active)
[8]; at 1.2 µM
  growth inhibition: -35%
[8]; at 3.7 µM
  growth inhibition: -23%
[8]; at 11.0 µM
  growth inhibition: 39%
[8]; at 33.0 µM
  growth inhibition: 86% (active)
[8]; at 100.0 µM
  growth inhibition: 92% (active)
[9]; at 1.2 µM
  growth inhibition: -34%
[9]; at 3.7 µM
  growth inhibition: -5%
[9]; at 11.0 µM
  growth inhibition: 60%
[9]; at 33.0 µM
  growth inhibition: 87% (active)
[9]; at 100.0 µM
  growth inhibition: 93% (active)
[10]; [16]
  growth inhibition: -6%
[10]; [17]
  growth inhibition: 39%
[10]; at 50.0 µM
  growth inhibition: 26.1%
